In the library only some 4.8% were active in any assay of this set; here they are far more common.
DAX1 inh-1: DAX1 (NR0B1) inhibitors, primary screen, cell-based, HEK293, Gal4-DAX1, luciferase luminescence. Nuclear receptor subfamily 0 group B member 1 (Homo sapiens), P51843. HEK293 Gal4-DAX1 luciferase reporter. inhibition, % at 6.75 µM. 340,000 tested, 0.99% active. AID 504766, 2011;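 active means inhibition above the mean over all tested compounds plus 3 SD, cut at about 4.2% in these data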;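 further: inhibition shows as a rise in luminescence from relieved DAX1 repression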
hgDAF-12 ag: H. glycines DAF-12 receptor agonists, primary screen, cell-based, luminescence, HEK293, GAL4 fusion, UAS-luciferase; activation, % at 6.8 µM; HEK293 GAL4-hgDAF12 UAS-luciferase reporter, agonist luminescence; normalized to butyrate control; 370,000 tested, 1.8% active; Nuclear hormone receptor DAF-12 (Heterodera glycines), GAL4 fusion;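 active means activation above a cutoff set at the mean of all screened compounds plus 3 SD, cut at about 10% in these data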
hcDAF-12 act: H. contortus DAF-12 nuclear receptor activators, primary screen, cell-based, luminescence, HEK293, lit1-tk-luc reporter; activation, % at 6.8 µM; HEK293 hcDAF-12 lit1-tk-luc reporter; 0% DMSO, 100% Δ7-dafachronic acid; AID 652067, 2013; 370,000 tested, 1.4% active;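 active means activation above the mean of all tested compounds plus 3 SD, cut at about 5.5% in these data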
NR1D1 modulator: modulators of Rev-erb alpha DNA binding, primary screen, biochemical, FITC-DNA, fluorescence polarization, uHTS; Nuclear receptor subfamily 1 group D member 1 (Homo sapiens), P20393; Rev-erbα–FITC-DNA binding, 90 min; activity, % at 10 µM; 370,000 tested, 0.79% active; AID 1259318, 2017;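 active means activity above about 14%, limit read from the data; passing the limit was not always enough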
Target sequence (P20393 whole entry, looked up): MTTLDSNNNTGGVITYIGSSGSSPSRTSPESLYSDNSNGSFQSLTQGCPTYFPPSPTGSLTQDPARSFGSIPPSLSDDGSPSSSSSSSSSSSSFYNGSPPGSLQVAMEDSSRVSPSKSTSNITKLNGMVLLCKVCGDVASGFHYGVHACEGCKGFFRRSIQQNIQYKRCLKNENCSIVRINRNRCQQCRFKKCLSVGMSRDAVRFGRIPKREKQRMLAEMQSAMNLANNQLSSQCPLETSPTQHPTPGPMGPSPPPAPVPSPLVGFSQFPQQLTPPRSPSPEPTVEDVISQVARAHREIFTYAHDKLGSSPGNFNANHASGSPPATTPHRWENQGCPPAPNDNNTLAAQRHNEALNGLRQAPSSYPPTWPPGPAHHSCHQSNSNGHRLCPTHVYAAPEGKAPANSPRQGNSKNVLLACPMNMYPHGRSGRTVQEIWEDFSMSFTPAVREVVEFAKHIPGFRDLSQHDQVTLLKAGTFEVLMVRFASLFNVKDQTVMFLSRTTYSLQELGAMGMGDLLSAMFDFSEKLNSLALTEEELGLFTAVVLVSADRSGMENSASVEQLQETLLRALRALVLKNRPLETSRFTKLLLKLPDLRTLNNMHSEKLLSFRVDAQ
DAX1 inh-2: DAX1 (NR0B1) inhibitors on StAR promoter, primary screen, cell-based, luminescence, SF-1 (NR5A1), full-length DAX-1. HEK293T StAR-luciferase reporter, SF-1/DAX-1 repression relief. AID 652010, 2013. inhibition, % at 6.8 µM. 370,000 tested, 1.1% active;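 active means inhibition above the mean over all tested compounds plus 3 SD, cut at about 3.6% in these data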;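 further: higher inhibition means more luminescence from relief of DAX-1 repression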
ssDAF-12 act: S. stercoralis DAF-12 nuclear receptor activators, primary screen, cell-based, luminescence, HEK293, GRIP1 co-expression, lit1-tk-luc; AID 652126, 2013; Nuclear hormone receptor DAF-12 (Strongyloides stercoralis); HEK293 ssDAF-12/GRIP1 lit1-tk-luc reporter; % of 3 µM dafachronic acid response; activation, % at 6.8 µM; 370,000 tested, 1% active;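 active means activation above the mean over all tested compounds plus 3 SD, cut at about 0.9% in these data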
Hits are given with their value; n = inactive; x = not tested or not shown.

SMILES	DAX1 inh-1	hgDAF-12 ag	hcDAF-12 act	NR1D1 modulator	DAX1 inh-2	ssDAF-12 act
Cc1csc2nc(CCNS(=O)(=O)c3cccs3)cn12	n	13	n	n	n	n
O=C(Nc1ccc(F)c(Cl)c1)c1ccc2c(c1)OCO2	n	11	6.2	n	n	n
COc1ccc(N/C(=C\C(=O)c2ccccc2)c2ccccc2)cc1OC	x	n	n	n	n	n
S=C(Nc1ccccc1)OC1CCC12CCC(c1ccccc1)CC2 (stereo unspecified)	x	n	n	n	n	n
Cc1nc(-c2ccc(NC(=O)/C=C\C(=O)O)cc2)cs1	n	n	n	n	n	n
Clc1cccc(/C(Cc2nc3ccccc3[nH]2)=N\Nc2ccccc2)c1	n	n	n	n	n	1.0
C#CCNC(=O)C[C@H]1C[C@@]2(C(=O)OC)C(=C[C@H](C(C)C)O[C@@H]2C2CC2)N(Cc2ccc(Cl)cc2Cl)C1=O	x	n	n	n	n	n
Cc1[nH]c(=O)[nH]c(=O)c1CCSSCCc1c(C)[nH]c(=O)[nH]c1=O	x	n	n	n	n	n
CCOc1ccc(/C=N/NC(=O)CC(=O)NCc2ccccc2)cc1	n	n	n	n	n	n
c1csc(-c2nc(N3CCCCC3)no2)c1	5.0	n	n	n	n	n
COc1ccc2nc3cc(Cl)ccc3c(Nc3cc(CN4CCCC4)c(O)c(CN4CCCC4)c3)c2n1	x	n	n	n	4.3	n
O=C(NCCc1ccccc1)C1CCC(Cn2c(=O)c3ccccc3n(Cc3cccc(Cl)c3)c2=O)CC1 (stereo unspecified)	6.0	n	n	n	n	n
Cc1ccnc(NC(=O)c2ccccc2[N+](=O)[O-])c1	n	n	n	n	n	n
O=C(OCc1nc2ccccc2s1)c1ccc(Br)s1	n	n	n	n	n	1.1
Cc1ccc(NC(=O)C2CC3CCC2C3)cc1 (stereo unspecified)	x	n	n	n	x	n
COC(=O)[C@]12C[C@H](CC(=O)N3CCN(C(=O)c4ccco4)CC3)C(=O)N(Cc3ccco3)C1=C[C@H](C(C)C)O[C@@H]2C1CC1	x	n	n	n	n	n
Cc1ccc(-n2nc(C)c(C(C)(O)C(F)(F)F)c2N)cc1 (stereo unspecified)	n	n	n	n	n	n
Clc1cccc(-c2csc(Nc3cccnc3)n2)c1	n	n	5.8	n	n	n
Cc1ccc(N(Cc2cc(=O)[nH]c3ccccc23)C(=O)C(C)C)cc1	n	n	n	n	n	n
O=C(COC(=O)c1ccc2ccccc2n1)NCc1ccccc1	4.9	n	n	n	n	n
S=c1[nH]nc(-c2cc(-c3ccco3)[nH]n2)n1-c1ccccc1	n	n	n	n	n	n
COC(=O)[C@]12C[C@H](CC(=O)NCc3cccc(C(F)(F)F)c3)C(=O)N(Cc3ccccc3)C1=C[C@H](C1CCCC1)O[C@@H]2C	x	n	n	n	n	n
Clc1ccc(/C=N/Nc2ccccn2)cc1	n	n	n	n	n	n
Cc1cc2c(c(=O)o1)[C@@]1(C(=O)N(C)c3ccc([N+](=O)[O-])cc31)C1=C(CCCC1=O)O2	x	n	n	n	n	n
CSc1ccccc1NC(=O)Nc1ccccc1	n	n	n	n	n	n
SMILES	DAX1 inh-1	hgDAF-12 ag	hcDAF-12 act	NR1D1 modulator	DAX1 inh-2	ssDAF-12 act
O=S1(=O)c2c(cccc2N2CC[C@@H](O)C2)O[C@H]2CCN1C2	x	n	n	n	n	n
COc1cc2c(cc1OC)C(=Cc1ccc(N(C)C)cc1)C=C2	n	n	n	n	n	n
Cc1ccc(C(=O)N/N=C/c2ccc3c(c2)OCO3)o1	n	n	5.9	n	n	1.0
C[C@H](O)[C@@H]1CN2CCc3c([nH]c4c(-c5ccccc5)cccc34)[C@@H]2C[C@@H]1N(C)C(=S)Nc1ccc(C#N)cc1	x	n	n	n	n	n
COc1cccc(-n2cnc3sc(-c4ccccc4)cc3c2=O)c1	n	n	n	n	n	n
C/C(=N\Nc1nc2ccccc2[nH]1)c1ccc2c(c1)OCO2	n	n	n	n	n	n
COc1cccc(CSc2nnc(-c3ccco3)n2C)c1	5.2	n	n	n	n	n
Cc1ccc(C(=O)NCc2ccc(F)cc2)s1	n	n	n	n	n	n
Cc1csc(N/N=C/c2ccccn2)n1	n	n	6.2	n	n	1.3
CCOC(=O)C1=CC[C@H]2c3c(c4ccccc4n3C)C(=O)C1N2C	5.1	n	n	n	n	n
COc1ccc(C(=O)OCC(=O)Nc2ccc3c(c2)OCCO3)c(OC)c1	n	n	n	n	n	n
Cc1cc(OCC(=O)N(C)Cc2ccccc2)ccc1Cl	n	n	n	n	n	1.6
CNC(=O)Nc1ccc(Cl)cc1	n	n	n	x	n	n
CCN(CC)c1ccc(/C=C(\C#N)C(N)=O)cc1	n	n	n	n	n	n
CC1(C)C2CC=C(/C=N/NC(=S)Nc3cccnc3)C1C2 (stereo unspecified)	n	n	n	n	n	1.0
COc1ccc(-c2nnc(-c3ccccc3)o2)cc1OC	n	10.5	n	n	n	n
COc1cccc(-c2cc(C(=O)NCC3CCCO3)on2)c1 (stereo unspecified)	n	11	n	n	n	n
c1ccc(-c2nc(-c3ccncc3)no2)cc1	n	n	n	n	n	n
CCOc1cc(C2NN=C(c3ccccc3)S2)ccc1OCc1ccc(F)cc1 (stereo unspecified)	n	12	n	n	n	1.1
CCOCc1c(C(=O)N2CCN(CC(=O)Nc3ccc(F)cc3)CC2)oc2ccccc12	n	n	n	n	n	1.2
Cc1ccc2nc(N/N=C/c3ccco3)cc(C)c2c1	n	10.8	n	n	n	n
CC(C)C(OC(=O)c1ccccc1)c1nccc2ccccc12 (stereo unspecified)	4.2	n	n	n	n	n
O=C(NCCC1=CCCCC1)NC1CCCCC1	n	11	n	n	n	n
CC(=O)c1ccc(NC(=O)NC2CCCCN(Cc3cccc(Cl)c3)C2=O)cc1 (stereo unspecified)	x	n	n	n	n	n
O=c1c2ccccc2nnn1CSc1ccc2ccccc2n1	n	n	n	n	n	n
COc1ccc(CN2C[C@H](COCc3ccccc3)Oc3cccc(Oc4ccc(C(C)C)cc4)c3S2(=O)=O)cc1	x	n	n	n	n	n
Cn1c(=O)c2[nH]c(SCC(=O)N3CCN(c4cccc(C(F)(F)F)c4)CC3)nc2n(C)c1=O	x	n	n	n	n	n
COc1ccccc1N1CCN(/N=C\c2ccccc2)CC1	5.1	n	n	n	n	n
